According to PubChem BioAssay (NCATS):
Results filed as inconclusive are left out. The source made the active and inactive calls. The call rests on the fitted dose curve; in most records, active means well fitted curve in the direction sought with a large enough effect; inconclusive means small, poorly fitted or top-dose-only effect, or another doubt; inactive means no such curve, though single readings can be large; an effect the other way counts as inactive or inconclusive.

Experiments:
[1] = qHTS to identify inhibitors of the type 1 interferon - major histocompatibility complex class I in skeletal muscle: primary screen against the NCATS Pharmaceutical Collection (AID 1347407);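 further: luminescence of HiBiT knocked into endogenous HLA-B as interferon-induced MHC class I level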
In short: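 Cells were seeded with 4 ng/ml IFN-beta, incubated 1 h, then dosed with compounds over eight 1:5 steps up to 46 uM final. After 24 h at 37 C, HiBiT lytic reagent was added and luminescence read after 10 min lysis in the dark.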

[2] = target: Protein phosphatase 1D (Homo sapiens) (UniProt O15297); experiment: RapidFire Mass Spectrometry qHTS Assay for Modulators of WT P53-Induced Phosphatase 1 (WIP1) (AID 1347424);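 further: amount of dephosphorylated VEPPL-S-QETFS peptide product formed by WIP1; series mostly up to about 63 µM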
Sequence of Protein phosphatase 1D (Homo sapiens) (O15297 whole entry, looked up): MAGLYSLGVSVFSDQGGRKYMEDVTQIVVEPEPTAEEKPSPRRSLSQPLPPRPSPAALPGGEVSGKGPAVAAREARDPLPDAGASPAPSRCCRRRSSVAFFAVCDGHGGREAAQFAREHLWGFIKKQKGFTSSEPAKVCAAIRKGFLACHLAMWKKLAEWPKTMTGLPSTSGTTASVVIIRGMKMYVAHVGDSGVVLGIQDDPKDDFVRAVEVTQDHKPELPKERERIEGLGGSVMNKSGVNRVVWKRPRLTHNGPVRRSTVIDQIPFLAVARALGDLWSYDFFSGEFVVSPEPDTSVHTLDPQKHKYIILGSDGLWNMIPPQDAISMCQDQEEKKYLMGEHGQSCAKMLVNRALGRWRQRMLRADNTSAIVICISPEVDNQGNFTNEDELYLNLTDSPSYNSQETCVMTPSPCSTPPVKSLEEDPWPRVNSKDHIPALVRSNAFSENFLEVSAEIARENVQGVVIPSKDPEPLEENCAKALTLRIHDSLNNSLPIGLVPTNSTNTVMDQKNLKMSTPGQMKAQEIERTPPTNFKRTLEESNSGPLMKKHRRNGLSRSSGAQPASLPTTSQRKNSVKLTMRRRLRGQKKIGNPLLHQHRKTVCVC
In short: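 Mass-spectrometric measurement of dephosphorylated peptide after a 5 min room-temperature reaction of 10 nM WIP1 with 2 uM phosphopeptide, following 1 h compound preincubation in 30 mM MgCl2 buffer.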

[3] = target: Protein phosphatase 1D (Homo sapiens) (UniProt O15297); experiment: Rhodamine-PBP qHTS Assay for Modulators of WT P53-Induced Phosphatase 1 (WIP1) (AID 1347425)
In short: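 Steps: enzyme with Rh-PBP sensor and compounds, room-temperature incubation of 1 hr, baseline read, addition of VEPPL-pS-QETFS (10 uM final), kinetic fluorescence reads at 525/598 nm. Activity equals final minus baseline signal.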

[4] = Primary qHTS for inhibitors of La Crosse Virus (LACV) - induced cell death in SH-SY5Y cells (AID 1508616);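 further: top concentration of the series differs between compounds; higher means more rescue of cells from virus-induced death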
In short: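 Screening measures cell viability in LACV-infected SH-SY5Y cultures. Compound was added before virus (0.01 MOI), and ATP was detected by luminescence 6 days later.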

[5] = target: Calcium and integrin-binding protein 1 (Homo sapiens) (UniProt Q99828); experiment: Primary qHTS for Identification of Calcium Integrin Binding Protein 1 (CIB1) Competitor (AID 1508620);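 further: GST tagged CIB1 binding a fluorescein labelled alphaIIb integrin peptide tracer; top concentration of the series differs between compounds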
Sequence of Calcium and integrin-binding protein 1 (Homo sapiens) (Q99828 whole entry, looked up): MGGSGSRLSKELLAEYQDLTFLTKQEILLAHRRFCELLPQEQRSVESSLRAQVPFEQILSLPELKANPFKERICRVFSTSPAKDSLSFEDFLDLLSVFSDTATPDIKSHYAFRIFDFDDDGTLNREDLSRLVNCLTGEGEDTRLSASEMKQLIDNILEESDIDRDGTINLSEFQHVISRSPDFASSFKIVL
In short: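 Fluorescence polarization competition: CIB1-GST (1 uM final) preincubated with compound 15 min at room temperature, then FITC-labeled alphaIIb peptide (100 nM final) added for another 15 min. Polarization read at Ex 480/Em 540.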

[6] = Counterscreen qHTS for small molecule stabilizers of the endoplasmic reticulum resident proteome: GLuc-NoTag assay (AID 1508627); further: series mostly up to about 76 µM
In short: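 Secreted GLuc lacking the SERCaMP modification is measured in SH-SY5Y cells exposed to compound for 19 h and then to thapsigargin (100 nM, 4 h) to deplete ER calcium; hits retested at 11 concentrations, up to 76.6 uM.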

Measured: Potency

Cc1cc(O)cc2c1O[C@](C)(CCC[C@H](C)CCC[C@H](C)CCCC(C)C)CC2
not listed: [6]
inactive: all other assays above

CCOC(=O)c1ccc(O)cc1
not listed: [6]
inactive: all other assays above

N[C@@H](CSCCCO)C(=O)O
not listed: [6]
inactive: all other assays above

COc1cc(C)c(Cc2cnc(N)nc2N)cc1OC
inactive: all assays above

C=CCn1c(=O)n([C@@H]2O[C@H](CO)[C@@H](O)[C@H]2O)c2nc(N)[nH]c(=O)c21
inactive: all assays above

CN(C)CCCO[C@@H]1[C@H]2OC(C)(C)O[C@H]2O[C@@H]1C(O)CO (some centres not stated)
not listed: [6]
inactive: all other assays above

CC(C)(C)NCC(O)COc1ccc(NC(=O)NC2CCCCC2)cc1 (configuration not stated)
not listed: [6]
inactive: all other assays above
